Hits are enriched below; roughly 19% of the tested compounds scored in any of these assays.
HT1080-NT tox – qHTS for induction of synthetic lethality in tumor cells producing 2HG: qHTS for the HT-1080-NT fibrosarcoma cell line | HT-1080-NT fibrosarcoma viability, CellTiter-Glo ATP luminescence, 48 h | Potency, µM (highest dose often 46.1 µM), usual class: cytotoxic | AID 686970, 2013 | actives 1.6% (n = 360,000);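 note: NT is the 2HG producing partner of a matched IDH1 knockdown line; nearly all actives have a fitted effect of over 55% in size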
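Luminescent CellTiter-Glo readout after 48 hours of compound exposure at 37 degrees C defined viability of HT-1080-NT cells. Activity was normalized to DMSO wells and cell-free media wells; concentration-response curves were fitted and assigned curve classes.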
IL1B secr inh – qHTS for Inhibitors of Inflammasome Signaling: IL-1-beta AlphaLISA Primary Screen; THP-1 LPS/ATP IL-1B secretion, AlphaLISA, 16 h; stronger effect = lower value; activity change, % at 57.5 µM; actives 4.7% (n = 360,000); AID 743279, 2014; in the data active = activity change below about -50%; inconclusive = mostly about -30% to -49%
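THP-1 cells pretreated 1 hr with compounds (up to 57.5 uM final), then stimulated with LPS (250 ng/mL final) plus ATP (1.25 mM final); secreted IL-1B measured by AlphaLISA after 16 hr, decreased signal indicating inhibition.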
DT40 TDP1 CPT – qHTS for Inhibitors of human tyrosyl-DNA phosphodiesterase 1 (TDP1): qHTS in cells in presence of CPT; chicken DT40 Tdp1-/-;hTDP1 cells + 20 nM CPT, ATP luminescence, 48 h; Potency, µM (titrated, usually from 46.2 µM), hits mostly inhibitors; actives 12% (n = 420,000); note: nearly all actives have a fitted effect of over 55% in size
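Chicken DT40 Tdp1-/- cells complemented with human TDP1, 400 cells/well, exposed to compounds plus 20 nM camptothecin for at least 48 h at 37 C; viability read as ATP content by CellTiter-Glo luminescence.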
ELG1 DNA repair – qHTS screen for small molecules that inhibit ELG1-dependent DNA repair in human embryonic kidney (HEK293T) cells expressing luciferase-tagged ELG1 | AID 504467, 2011 | Potency, µM (series often up to 46.1 µM), most hits filed as inhibitors | actives 2.3% (n = 330,000) | HEK293T ELG1-luciferase reporter, luminescence, 16 h; DNA damage induced by 5-fluorouridine; note: nearly all actives have a fitted effect of over 55% in size
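Cells (2,000 per well) received 5-fluorouridine plus test compound or DMSO and were incubated 16 hr at 37 °C, 5% CO2. Luciferase activity was read by luminescence 30 min after ONE-Glo addition; signal suppression marked inhibition of damage-induced ELG1 function.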
TDP1 cell noCPT – qHTS for Inhibitors of human tyrosyl-DNA phosphodiesterase 1 (TDP1): qHTS in cells in absence of CPT. DT40 Tdp1-/- hTDP1 cells, no CPT, ATP luminescence, 48 h. actives 15% (n = 420,000). Potency, µM (highest dose often 46.2 µM), most hits filed as inhibitors. AID 686978, 2013; note: nearly all actives have a fitted effect of over 55% in size
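Growth kinetics read by CellTiter-Glo luminescence after ≥48 hr at 37 °C. Cells: DT40 Tdp1-/- stably carrying human TDP1, 400 per well, compound exposure in the absence of CPT (DMSO vehicle).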
HT1080 IDH1KD tx – qHTS for induction of synthetic lethality in tumor cells producing 2HG: qHTS for the HT-1080-IDH1KD cell line | HT-1080 IDH1 knockdown viability, ATP luminescence, 48 h | Potency, µM (highest dose often 46.1 µM), hits mostly cytotoxic | actives 2% (n = 360,000)
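CellTiter-Glo luminescence after 48 h compound exposure at 37 degrees C of IDH1-knockdown HT-1080 cells in 5% FBS RPMI. %Activity scaled between DMSO wells and cell-free media wells, with curves fitted and assigned curve classes.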
Of the large screens only hits and unclear results are named; the others gave an inactive call. Unless noted, calls come from the whole dose curve; as a rule, active = well fitted curve in the direction sought with a large enough effect; inconclusive = small, poorly fitted or top-dose-only effect, or another doubt; inactive = no such curve, though single readings can be large; an effect the other way counts as inactive or inconclusive.

O=[N+]([O-])c1ccccc1CNCCc1c[nH]c2ccccc12	IL1B secr inh inconclusive
CCc1c(C)c2ccc(OCC(N)=O)cc2oc1=O	ELG1 DNA repair inconclusive
COC(=O)c1sc(NC(=O)/C=C/c2ccc(OC)c(OC)c2)c(C(=O)OC)c1C	TDP1 cell noCPT inconclusive (no result: HT1080-NT tox, IL1B secr inh, ELG1 DNA repair, HT1080 IDH1KD tx)
O=c1[nH]c(O)c(C=Nc2ccccc2Oc2ccccc2)c(=O)[nH]1	none (no result: IL1B secr inh)
COc1ccc(OC)c(C(O)C(C)N)c1 (centres undefined)	none
CC12CCC(=O)C=C1CCC1C2CCC2(C)C(O)CCC12 (centres undefined)	DT40 TDP1 CPT 23µM, TDP1 cell noCPT inconclusive
CC[C@]12CC[C@H](O)CC1=CCC1C2CC[C@]2(C)C(=O)CCC12 (some centres undefined)	DT40 TDP1 CPT inconclusive, TDP1 cell noCPT inconclusive
CC(=O)C1C(N2CC2)CC2C3CCC4=CC(=O)CCC4(C)C3CCC21C (centres undefined)	IL1B secr inh -61, DT40 TDP1 CPT 7.3µM, TDP1 cell noCPT 12µM (no result: ELG1 DNA repair)
CN(C)C(=O)Oc1ccc2c(c1)O/C(=C\c1cccc(Cl)c1)C2=O	IL1B secr inh -61, ELG1 DNA repair inconclusive
CC(=O)[C@H]1CCC2C3CC[C@H]4C[C@@H](O)CC[C@]4(C)C3CC[C@@]21C (some centres undefined)	DT40 TDP1 CPT inconclusive, TDP1 cell noCPT inconclusive
COC(=O)C1=C(C)NC(C)=C(C(=O)OCC(C)=O)C1c1ccccc1[N+](=O)[O-] (centres undefined)	DT40 TDP1 CPT 19µM, TDP1 cell noCPT 12µM (no result: HT1080-NT tox, IL1B secr inh, ELG1 DNA repair, HT1080 IDH1KD tx)
C#CCOc1ccc2c(c1)c(C(C)=O)c(C)n2Cc1ccccc1	ELG1 DNA repair 21µM, TDP1 cell noCPT inconclusive
Cn1cc(C(=O)N2CCCCC2)c2ccccc21	none
CC1=C2CCC3C(CCC4=CC(=O)CCC43C)C2CC1 (centres undefined)	DT40 TDP1 CPT inconclusive, TDP1 cell noCPT 29µM (no result: ELG1 DNA repair)
C[C@H]1O[C@@H](O[C@H]2[C@@H](O)C[C@H](O[C@H]3[C@@H](O)C[C@H](O[C@H]4CC[C@@]5(C)[C@H](CC[C@@H]6[C@@H]5CC[C@]5(C)[C@@H](C7=CC(=O)OC7)CC[C@]65O)C4)O[C@@H]3C)O[C@@H]2C)C[C@H](O)[C@@H]1O	HT1080-NT tox 0.206µM, IL1B secr inh -75.8, DT40 TDP1 CPT 0.299µM, ELG1 DNA repair 0.146µM, TDP1 cell noCPT 0.299µM, HT1080 IDH1KD tx 0.146µM
CC=C(C)C(=O)O[C@H]1C(C)=C2[C@@H]3OC(=O)[C@@](C)(O)[C@@]3(O)[C@@H](OC(=O)CCC)C[C@](C)(OC(C)=O)[C@@H]2[C@@H]1OC(=O)CCCCCCC	DT40 TDP1 CPT 0.21µM, TDP1 cell noCPT 0.12µM (no result: HT1080-NT tox, IL1B secr inh, ELG1 DNA repair, HT1080 IDH1KD tx)
CCN(CC)CCc1c[nH]c2ccccc12	none (no result: HT1080-NT tox, IL1B secr inh, ELG1 DNA repair, HT1080 IDH1KD tx)
CCN1C[C@]2(OC(=O)c3ccccc3NC(C)=O)CCC(OC)C34C5C[C@H]6C(OC)[C@]5(O)[C@](O)(C[C@@H]6OC)C(C[C@@H]32)[C@H]14 (some centres undefined)	none
